Records with an inconclusive call do not appear. Values without a mark were called inactive. The source made the active and inactive calls. The call rests on the fitted dose curve; in most records, active means well fitted curve in the direction sought with a large enough effect; inconclusive means small, poorly fitted or top-dose-only effect, or another doubt; inactive means no such curve, though single readings can be large; an effect the other way counts as inactive or inconclusive.

The target in test [1] is Rap guanine nucleotide exchange factor 3 (Homo sapiens) (UniProt O95398). Description: Confirmatory qHTS for antagonist of cAMP-regulated guanine nucleotide exchange factor 3 (EPAC1) (AID 1645880). Further: nearly all actives have a fitted effect of over 55% in size. Further: potency means the concentration at half of the fitted maximal effect. In outline:
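Released BODIPY-GDP fluoresces less than Rap1-bound BODIPY-GDP; the signal is followed at 480/540 nm at 5-min intervals over 30 min, after 5 min at room temperature. Reactions contain 100 nM EPAC1, 250 nM RAP1B-BODIPY-GDP and 50 uM GDP; results are normalized to ATA and DMSO.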
On the technique in general: qHTS replaces the single test concentration by a dilution series.

The target is the same in test [2]. Description: Confirmatory qHTS for agonist of cAMP-regulated guanine nucleotide exchange factor 3 (EPAC1) (AID 1645881). Further: nearly all actives have a fitted effect of over 75% in size. Further: potency means the concentration at half of the fitted maximal effect.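 On activation: EPAC1 catalysed release of BODIPY-GDP from Rap1B seen as fluorescence loss; 100% = effect of cAMP agonist control.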
Test [3] has as its target Rap guanine nucleotide exchange factor 4 (Homo sapiens) (UniProt Q8WZA2). Kind of test: Confirmatory qHTS for agonist of cAMP-regulated guanine nucleotide exchange factor 4 (EPAC2) (AID 1645884).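 Further: nucleotide exchange releases bodipy-GDP from Rap1 and this lowers its fluorescence; nearly all actives have a fitted effect of over 65% in size.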 Further: potency means the concentration at half of the fitted maximal effect. On activation: on the % scale 0 is the no-effect control and ±100 the full control effect.
The target is the same in test [4]. Description: Confirmatory qHTS for antagonist of cAMP-regulated guanine nucleotide exchange factor 4 (EPAC2) (AID 1645885). Further: nearly all actives have a fitted effect of over 25% in size. Further: potency means the concentration at half of the fitted maximal effect. On activity change, negative = inhibition: on the % scale 0 is the no-effect control and ±100 the full control effect.
For test [5], the target named is Rap guanine nucleotide exchange factor 3 (Homo sapiens) (UniProt O95398). Description: Counterscreen qHTS for antagonist of cAMP-regulated guanine nucleotide exchange factor 3 (EPAC1) (AID 1645888). Further: % of control where 0% means no effect. In outline:
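Rap1B–BODIPY-GDP (250 nM) with 50 uM GDP; compounds pin-transferred to 9.74 nM–152 uM final (activator) or from 7.32 nM upwards (inhibitor). Fluorescence Ex/Em 480/540 nm read at 5 and 30 min, then after adding cAMP or buffer, at room temperature.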
(In general: Counterscreens check selectivity or assay interference.)

Rap guanine nucleotide exchange factor 4 (Homo sapiens), sequence (Q8WZA2 whole entry, looked up): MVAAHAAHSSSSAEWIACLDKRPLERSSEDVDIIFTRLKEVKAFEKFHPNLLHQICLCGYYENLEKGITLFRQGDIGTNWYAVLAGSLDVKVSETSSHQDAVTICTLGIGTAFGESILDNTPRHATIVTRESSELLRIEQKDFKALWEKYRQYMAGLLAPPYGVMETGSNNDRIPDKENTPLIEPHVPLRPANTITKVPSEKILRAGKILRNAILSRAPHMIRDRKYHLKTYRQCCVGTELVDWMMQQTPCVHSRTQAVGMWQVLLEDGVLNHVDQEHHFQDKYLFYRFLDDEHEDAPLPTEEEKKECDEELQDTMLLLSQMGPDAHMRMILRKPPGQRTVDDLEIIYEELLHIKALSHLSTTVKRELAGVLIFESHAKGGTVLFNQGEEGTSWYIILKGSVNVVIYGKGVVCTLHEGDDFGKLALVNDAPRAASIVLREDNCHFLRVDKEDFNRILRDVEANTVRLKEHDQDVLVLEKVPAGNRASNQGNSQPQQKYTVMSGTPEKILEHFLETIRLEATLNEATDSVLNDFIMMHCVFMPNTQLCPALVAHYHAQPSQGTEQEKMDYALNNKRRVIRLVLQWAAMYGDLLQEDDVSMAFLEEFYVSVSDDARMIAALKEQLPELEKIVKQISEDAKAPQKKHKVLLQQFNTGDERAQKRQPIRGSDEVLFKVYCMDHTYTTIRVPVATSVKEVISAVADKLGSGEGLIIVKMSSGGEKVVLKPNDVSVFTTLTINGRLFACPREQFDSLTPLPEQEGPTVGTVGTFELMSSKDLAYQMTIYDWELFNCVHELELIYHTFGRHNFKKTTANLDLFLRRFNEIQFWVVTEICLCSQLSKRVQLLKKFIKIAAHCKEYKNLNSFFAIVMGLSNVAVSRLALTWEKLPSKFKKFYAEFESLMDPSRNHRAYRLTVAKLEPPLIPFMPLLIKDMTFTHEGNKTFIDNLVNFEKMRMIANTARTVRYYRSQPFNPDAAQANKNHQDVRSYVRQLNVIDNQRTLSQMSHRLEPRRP
Rap guanine nucleotide exchange factor 3 (Homo sapiens), sequence (O95398 whole entry, looked up): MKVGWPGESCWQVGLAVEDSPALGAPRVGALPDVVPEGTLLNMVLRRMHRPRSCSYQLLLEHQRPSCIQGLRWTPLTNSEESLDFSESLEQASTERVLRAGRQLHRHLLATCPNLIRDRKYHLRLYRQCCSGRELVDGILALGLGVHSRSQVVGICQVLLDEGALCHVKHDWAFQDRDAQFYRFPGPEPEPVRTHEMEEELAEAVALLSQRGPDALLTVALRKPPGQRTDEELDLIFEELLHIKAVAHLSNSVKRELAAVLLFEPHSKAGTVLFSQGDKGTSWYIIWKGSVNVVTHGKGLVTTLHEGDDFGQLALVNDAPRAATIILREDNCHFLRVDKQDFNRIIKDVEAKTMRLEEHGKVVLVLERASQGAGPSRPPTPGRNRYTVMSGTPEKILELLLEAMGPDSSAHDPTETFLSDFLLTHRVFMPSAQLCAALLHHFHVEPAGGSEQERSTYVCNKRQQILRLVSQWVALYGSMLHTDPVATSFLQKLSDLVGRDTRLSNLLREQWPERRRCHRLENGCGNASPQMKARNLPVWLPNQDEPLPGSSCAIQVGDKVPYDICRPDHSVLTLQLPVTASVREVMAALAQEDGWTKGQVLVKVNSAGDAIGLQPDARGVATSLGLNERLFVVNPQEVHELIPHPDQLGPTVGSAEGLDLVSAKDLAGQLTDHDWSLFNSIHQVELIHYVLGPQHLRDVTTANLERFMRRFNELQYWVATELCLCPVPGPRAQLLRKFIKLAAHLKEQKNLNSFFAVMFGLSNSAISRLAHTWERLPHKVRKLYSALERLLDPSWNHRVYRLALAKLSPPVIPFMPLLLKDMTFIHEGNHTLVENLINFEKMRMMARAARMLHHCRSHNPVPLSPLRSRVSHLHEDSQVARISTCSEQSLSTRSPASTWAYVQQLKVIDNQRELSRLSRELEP

On to `CC(C)CN(C(=O)CC1OC(=O)c2ccccc21)c1c(N)n(Cc2ccccc2)c(=O)[nH]c1=O` (stereo not given), for which the Potency result in test [1], in test [2], in test [3], in test [4] and in test [5] was “inactive” in each case.

On to `COC(=O)c1c(SC)nc2ccccc2c1OCc1ccccc1C`, for which the Potency entry in test [1], in test [2], in test [3], in test [4] and in test [5] was “inactive” each time.

Take `O=C(c1ccc([N+](=O)[O-])o1)N1CCN(c2nc3c(Cl)cccc3s2)CC1`: the Potency entry in test [1], in test [2], in test [3], in test [4] and in test [5] was “inactive” in each case.

Turning to `Cc1ccc(/C=C2\SC(=S)N(NS(=O)(=O)c3ccc(C)cc3)C2=O)cc1`, the Potency in test [1] is 39.8 µM (active). The Potency entry in test [2] and in test [4] was “inactive” each time. Also, the activation in test [3] was 11.9% [at 17.1 µM, percent relative to cAMP agonist control]. Moreover, in test [5], the activity change, negative = inhibition is -10.4% [at 30.8 µM].

For `COc1ccc2oc(C(=O)N(C)CCOc3ccc(Cl)cc3)c(C)c2c1`, the Potency entry in test [1], in test [2] and in test [4] was “inactive” throughout. In addition, the activation in test [3] is 7.19% [at 17.1 µM, percent relative to cAMP agonist control]. In addition, the activity change, negative = inhibition in test [5] was -14.2% [at 30.8 µM].

Turning to `CC[n+]1c(/C=C/C=C/N(C(C)=O)c2ccccc2)sc2cc(OC)ccc21`, the Potency entry in test [1], in test [4] and in test [5] was “inactive” throughout. Moreover, the Potency in test [2] is 100 µM (active); in test [3], 112 µM (active).

In the case of `C=CCOc1ccc(/C=C2\SC(=S)N(C(C(=O)O)c3ccccc3)C2=O)cc1` (stereo not given), the Potency in test [1] was 31.6 µM (active). Moreover, the Potency result in test [2] and in test [4] was “inactive” in each case. Besides, the activation in test [3] is 3.84% [at 17.1 µM, percent relative to cAMP agonist control]. The activity change, negative = inhibition in test [5] is -23.9% [at 30.8 µM].

Take `C=CCSc1nc2ccccc2c(=O)n1C1CCOC(C)(C)C1` (stereo not given): the Potency entry in test [1], in test [2], in test [3], in test [4] and in test [5] was “inactive” each time.

As for `CCCN1C(=O)c2[nH]nc(-c3ccccc3)c2C1c1cccc(O)c1` (stereo not given), the Potency result in test [1], in test [2], in test [3], in test [4] and in test [5] was “inactive” throughout.

Regarding `CCc1ccc(S(=O)(=O)/N=C2\C=C(NS(=O)(=O)c3ccccc3)C(=O)c3ccccc32)cc1`, the Potency in test [1] is 19 µM (active). Moreover, the Potency entry in test [2], in test [3], in test [4] and in test [5] was “inactive” each time.

In the case of `CCCOc1cccc(C2C(C(=O)c3cccs3)=C(O)C(=O)N2Cc2cccnc2)c1` (stereo not given), the Potency result in test [1], in test [2] and in test [4] was “inactive” in each case. The activation in test [3] is 2.94% [at 17.1 µM, percent relative to cAMP agonist control]. In test [5], the activity change, negative = inhibition was -13.9% [at 30.8 µM].

Consider `CC(=O)N1CCc2nc3sc(C(=O)Nc4ccc(Cl)cc4F)c(N)c3c(C(F)(F)F)c2C1`, for which the Potency entry in test [1], in test [2], in test [3] and in test [5] was “inactive” in each case. Besides, the outcome in test [4] was “inactive [at 12.7 µM]”.

As for `COc1ccc(C(=O)NCC2(c3ccccc3)CCCC2)c(OC)c1`, the Potency result in test [1], in test [2] and in test [4] was “inactive” throughout. Also, in test [3], the activation is -2.19% [at 17.1 µM, percent relative to cAMP agonist control]. For the same molecule, the activity change, negative = inhibition in test [5] was -13.7% [at 30.8 µM].

`CC(OC(=O)Cc1c[nH]c2ccccc12)C(=O)Nc1ccccc1F` (stereo not given): the Potency result in test [1], in test [2], in test [3], in test [4] and in test [5] was “inactive” in each case.

In the case of `COc1ccc2c(c1)cc(C(=O)N/N=C/c1c(O)c(C(=O)O)cc3ccccc13)n2C`, the Potency is 67.5 µM (active) in test [1] and 75.7 µM (active) in test [4]. For the same molecule, the Potency entry in test [2], in test [3] and in test [5] was “inactive” each time.

Turning to `CN(C(=O)CSc1nc(-c2ccc(C(C)(C)C)cc2)c(C#N)c(=O)[nH]1)C1CCCCC1`, in test [1], the Potency is 42.6 µM (active). Moreover, the Potency entry in test [2], in test [3], in test [4] and in test [5] was “inactive” in each case.

For `O=C(O)c1ccc(S(=O)(=O)/N=C2\C=C(Nc3ccccc3F)C(=O)c3ccccc32)cc1`, in test [1], the Potency was 30.1 µM (active). Also, the Potency entry in test [2], in test [3], in test [4] and in test [5] was “inactive” throughout.

As for `CCn1c(=O)c2sccc2n2c(CCCC(=O)N3CCN(c4cc(C)ccc4C)CC3)nnc12`, the Potency result in test [1], in test [2], in test [3], in test [4] and in test [5] was “inactive” each time.

Take `COc1ccc(/C=C2/SC(=S)N(c3ccc(S(=O)(=O)Nc4nccs4)cc3)C2=O)cc1`: the Potency in test [1] was 33.8 µM (active). Further, the Potency entry in test [2], in test [3], in test [4] and in test [5] was “inactive” each time.

In the case of `C#CC(c1ccccc1)(c1ccccc1)n1ccnc1`, the Potency result in test [1], in test [2], in test [3], in test [4] and in test [5] was “inactive” throughout.

Consider `O=C(NN1C(=O)/C(=C/c2ccc(O)c(O)c2)SC1=S)c1ccccc1`, for which, in test [1], the Potency was 7.57 µM (active). Further, the Potency entry in test [2], in test [3], in test [4] and in test [5] was “inactive” in each case.

Turning to `O=[N+]([O-])c1cc2ccccc2c(O)c1O`, the Potency in test [1] is 31.6 µM (active). Also, the Potency entry in test [2] and in test [4] was “inactive” each time. For the same molecule, in test [3], the activation was 8.01% [at 17.1 µM, percent relative to cAMP agonist control]. Also, the activity change, negative = inhibition in test [5] is 9.83% [at 30.8 µM].

Take `CCOc1cc(S(=O)(=O)N(CC)CC)ccc1Cl`: the Potency result in test [1], in test [2] and in test [4] was “inactive” throughout. For the same molecule, in test [3], the activation was 7.51% [at 17.1 µM, percent relative to cAMP agonist control]. In test [5], the activity change, negative = inhibition is -20.8% [at 30.8 µM].

Consider `CCN(CCNC(=O)C1CCN(S(=O)(=O)c2cccc3cccnc23)CC1)c1ccccc1`, for which the Potency entry in test [1], in test [2], in test [3], in test [4] and in test [5] was “inactive” in each case.

As for `COc1ccc2cc3[n+](cc2c1O)CCc1cc2c(cc1-3)OCO2`, the Potency in test [1] is 19 µM (active). The Potency entry in test [2], in test [3], in test [4] and in test [5] was “inactive” in each case.

`CCOc1c(Cl)cc(Cl)cc1CNCCSc1nnnn1C`: the Potency result in test [1], in test [2], in test [3], in test [4] and in test [5] was “inactive” throughout.

As to `CC1CC1c1ccc(/C=C(\C#N)C(=O)Nc2ccccc2Cl)o1` (stereo not given), the Potency result in test [1], in test [2] and in test [4] was “inactive” throughout. Besides, the activation in test [3] was 3.85% [at 17.1 µM, percent relative to cAMP agonist control]. In addition, the activity change, negative = inhibition in test [5] is -9.3% [at 30.8 µM].

For `CCOc1ccc(S(=O)(=O)n2ccc(C)n2)c2ccccc12`, the Potency entry in test [1], in test [2], in test [3], in test [4] and in test [5] was “inactive” each time.

As to `Cc1cccc(NC(=O)c2c(NC(=O)C(F)(F)F)sc3c2CCCCC3)c1`, the Potency in test [1] was 42.6 µM (active). In addition, the Potency result in test [2], in test [3], in test [4] and in test [5] was “inactive” each time.

On to `NS(=O)(=O)c1ccc(Nc2nc3ccccc3nc2NS(=O)(=O)c2cccc([N+](=O)[O-])c2)cc1`, for which the Potency in test [1] is 75.7 µM (active). The Potency result in test [2], in test [3], in test [4] and in test [5] was “inactive” each time.

Consider `Cc1ccc(S(=O)(=O)Nc2cc(=O)[nH]c(SCC(=O)Nc3cccc(C)c3)n2)cc1`, for which the Potency entry in test [1], in test [2] and in test [4] was “inactive” throughout. Moreover, the activation in test [3] is 4.73% [at 17.1 µM, percent relative to cAMP agonist control]. For the same molecule, the activity change, negative = inhibition in test [5] is -4.46% [at 30.8 µM].

With `Cc1ccc(N2C(=O)c3ccccc3C2C(=O)c2ccc(O)cc2O)cc1` (stereo not given), the Potency result in test [1], in test [2], in test [3], in test [4] and in test [5] was “inactive” each time.

In the case of `COC(=O)c1cc2oc(C)cc2n1Cc1ccc(Br)cc1F`, the Potency result in test [1], in test [2], in test [3], in test [4] and in test [5] was “inactive” each time.

For the molecule `Cc1ccc2nc3sc(C(=O)NCc4ccco4)c(N)c3cc2c1`, the Potency entry in test [1], in test [2] and in test [4] was “inactive” throughout. Further, the activation in test [3] is 2.22% [at 17.1 µM, percent relative to cAMP agonist control]. In addition, the activity change, negative = inhibition in test [5] was 3.21% [at 30.8 µM].

Turning to `C[C@H](c1ccccc1)N1C[C@@H](COCc2ccccc2)Oc2cc(N3CC[C@@H](O)C3)ccc2S1(=O)=O`, the Potency entry in test [1], in test [2], in test [3], in test [4] and in test [5] was “inactive” in each case.

For the molecule `COc1ccc(NC(=O)c2c(-c3ccccc3)c(-c3ccccc3)nn(C)c2=O)cc1OC`, the Potency entry in test [1], in test [2], in test [3], in test [4] and in test [5] was “inactive” throughout.

Regarding `O=c1[nH]c(Nc2ccccc2)cc2ccccc12`, in test [1], the Potency was 37.9 µM (active). Moreover, the Potency result in test [2], in test [3], in test [4] and in test [5] was “inactive” throughout.

As to `Cc1ccc2nc(NC(=O)CSc3nc(=O)n(CCCN(C)C)c4c3CCC4)sc2c1`, the Potency result in test [1], in test [2] and in test [4] was “inactive” each time. Also, the activation in test [3] is 2.81% [at 17.1 µM, percent relative to cAMP agonist control]. Further, the activity change, negative = inhibition in test [5] is -5.22% [at 30.8 µM].
